In PubChem BioAssay (EPA / NIEHS) one finds outcome and AC50 data, which are given here for 40 molecules.

Active and inactive are the calls of the source. Rule for the calls: active = hit-call score of the fitted dose curve at least 0.9, where 1 is the maximum; inactive = score below 0.9.

Read-out in this test: CD38, CD38 (gene 952)
Description: BSK_SAg_CD38: BioMAP Diversity Plus: SAg Assay for CD38 Biomarker Activity (AID 2283087). Conditions: primary human HUVEC with PBMC; actives raise or lower the signal. Here is the method: BSK_SAg is a cell-based, multiplexed-readout assay that uses umbilical vein endothelium and peripheral blood mononuclear cells, a human vascular primary cell co-culture, with measurements taken at 24 hours after chemical dosing in a 96-well plate.BSK_SAg_CD38 is one of 10 assay component(s) measured or calculated from the BSK_SAg assay. It is designed to make measurements of enzyme-linked immunosorbent assay, a form of binding reporter, as detected with fluorescence intensity signals by Enzyme-linked immunosorbent assay technology.Data from the assay component BSK_SAg_CD38 was analyzed into 1 assay endpoint. This assay endpoint, BSK_SAg_CD38, was analyzed with bidirectional fitting relative to DMSO as the negative control and baseline of activity. Using a type of binding reporter, gain or loss-of-signal activity can be used to understand changes in the signaling as they relate to the gene CD38. Furthermore, this assay endpoint can be referred to as a primary readout, because this assay has produced multiple assay endpoints where this one serves a signaling function. To generalize the intended target to other relatable targets, this assay endpoint is annotated to the cytokine intended target family, where the subfamily is other cytokine.
The levels of cell surface (or secreted, indicated by the prefix "s") biomarker endpoints were measured by ELISA. Overt cytotoxicity to cells in confluent adherent cultures (all systems other than the BT system) was assessed by measuring total protein levels using sulforhodamine B (SRB) staining in parallel cultures at the time of biomarker measurements, indicated as SRB endpoints. For proliferation assays for adherent cell types, individual cell types are cultured at sub-confluence and relative cell numbers quantified by SRB staining at time points optimized for each system (48 h: 3C and CASM3C systems; 72 h: BT and HDF3CGF systems; 96 h: SAg system). SRB was performed by staining cells with 0.1% SRB after fixation with 10% TCA and reading wells at 560 nm.Viability and proliferation of PBMC (T cells) was quantified by Alamar Blue reduction for the SAg and BT systems. For PBMC viability (referred to as PBMC Cytotoxicity within the assay endpoint names), cells were plated (75,000/well in a 96-well plate) and then chemical samples added for 1 h before addition of activators, SEB and TSST-1 (20 ng/mL final concentration each). Cells were incubated for 90 h. Then, Alamar Blue (20 uL/well) (Invitrogen, Cat DAL1100) was added for 6 h, and the plates were read with a fluorescence microplate reader at 546/580 nm (excitation/emission). For PBMC proliferation, cells were plated and activated as above but incubated for only 16 h prior to addition of Alamar Blue. Plates were read after 6 h.
As for `CCCCOC(=O)c1ccccc1C(=O)O`, the outcome was inactive. On the same count and under the same terms, the same measure for `C#CC(C)(C)NC(=O)c1cc(Cl)cc(Cl)c1`: “inactive”; for `CCOP(=S)(OCC)Oc1ccc2c(C)c(Cl)c(=O)oc2c1`: “inactive”. For the molecule `COc1ccc(C(=CC(=O)N2CCOCC2)c2ccc(Cl)cc2)cc1OC`, the AC50 is 17.4 µM (active).

With `CC(C)[C@H](C(=O)O[C@H](C#N)c1cccc(Oc2ccccc2)c1)c1ccc(Cl)cc1`, the result was inactive.

With `O=c1ccc(=O)[nH][nH]1`, the outcome was inactive. For the molecule `CCOP(=S)(OCC)SCCSCC`, the result was inactive. For `C#CCC1=C(C)C(OC(=O)C2C(C=C(C)C)C2(C)C)CC1=O` (stereo not given), the AC50 is 33.7 µM (active).

`CCCCN(CC)c1c([N+](=O)[O-])cc(C(F)(F)F)cc1[N+](=O)[O-]`: the AC50 was 27.9 µM (active).

`COP(=O)(OC)OC(Br)C(Cl)(Cl)Br` (stereo not given): the AC50 is 31.5 µM (active).

Consider `CCOC(=O)CC(SP(=O)(OC)OC)C(=O)OCC` (stereo not given), for which the outcome was inactive. Turning to `CON=C(C(=O)OC)c1ccccc1CON=C(C)c1cccc(C(F)(F)F)c1`, the half-maximal activity concentration (AC50) is 5.63 µM (active). With `CN(C)NC(=O)CCC(=O)O`, the outcome was inactive. On to `CC1(C(=O)Nc2ccc(O)c(Cl)c2Cl)CCCCC1`, for which the result was inactive. Take `CCOP(=S)(OCC)Oc1cc(C)nc(C(C)C)n1`: the result was inactive. As to `CCCSP(=O)(OCC)SCCC`, the result was inactive.

For `CCOP(=S)(Oc1cnc(C(C)(C)C)nc1)OC(C)C` (stereo not given), the half-maximal activity concentration (AC50) was 36.2 µM (active). With `CCNc1nc(Cl)nc(NC(C)(C)C#N)n1`, the outcome was inactive. Same read-out and setting: for `CCCCOC(=O)[C@@H](C)Oc1ccc(Oc2ccc(C#N)cc2F)cc1` the value was “inactive”. Take `CC1=NNC(=O)N(/N=C/c2cccnc2)C1`: the result was inactive. In the case of `CNC(=O)Oc1cccc2c1OC(C)(C)O2`, the concentration at half-maximal activity (AC50) was 35.1 µM (active). `CCCOc1nn(C(=O)NS(=O)(=O)c2ccccc2C(=O)OC)c(=O)n1C`: the result was inactive. On to `CC(COc1ccc(Oc2ccccc2)cc1)Oc1ccccn1` (stereo not given), for which the outcome was inactive. In the case of `N#CSCSC#N`, the AC50 was 5.28 µM (active).

With `CCOP(=S)(OCC)Oc1ccc([N+](=O)[O-])cc1`, the AC50 is 20 µM (active). Turning to `Nc1c(Cl)cc([N+](=O)[O-])cc1Cl`, the outcome was inactive. Consider `COP(=O)(OC)SCn1c(=O)oc2cc(Cl)cnc21`, for which the concentration at half-maximal activity (AC50) is 21.4 µM (active). On the same count and under the same terms, for `CC(C)=CC1C(C(=O)OCN2C(=O)C3=C(CCCC3)C2=O)C1(C)C` (stereo not given) the value was 32.2 µM (active); for `C[Si](Cn1cncn1)(c1ccc(F)cc1)c1ccc(F)cc1`, 29.9 µM (active). As for `CCc1cccc(C)c1N(C(=O)CCl)C(C)COC` (stereo not given), the outcome was inactive. Same read-out and setting: for `CC(=NC#N)N(C)Cc1ccc(Cl)nc1` the value was “inactive”; for `CCC(=NOC/C=C/Cl)C1=C(O)CC(C2CCOCC2)CC1=O` (stereo not given), “inactive”; for `COP(=O)(OC)C(O)C(Cl)(Cl)Cl` (stereo not given), “inactive”. In the case of `CCOP(=O)(NC(C)C)Oc1ccc(SC)c(C)c1` (stereo not given), the result was inactive. On to `Cc1ccn2nc(S(=O)(=O)Nc3c(F)cccc3F)nc2n1`, for which the result was inactive.

For the molecule `CCc1cccc(CC)c1N(COC)C(=O)CCl`, the AC50 is 28.6 µM (active). Turning to `CCOP(=O)(SC(C)CC)N1CCSC1=O` (stereo not given), the result was inactive. Take `CC(Oc1cccc(Cl)c1)C(=O)O` (stereo not given): the result was inactive. Turning to `CCCSP(=O)(OCC)Oc1ccc(Br)cc1Cl` (stereo not given), the AC50 is 30.5 µM (active). Turning to `CSc1nc(NC(C)C)nc(NC(C)C)n1`, the outcome was inactive.
